The source of these data is ChEMBL document CHEMBL2218924, “A broad activity screen in support of a chemogenomic map for kinase signalling research and drug discovery” (Biochem J, 2013).

Test [1] addresses Homeodomain-interacting protein kinase 3 (Homo sapiens) (UniProt Q9H422). To be noted: at 10 µM.
The target of test [2] is T1, Serine/threonine-protein kinase haspin (Homo sapiens) (UniProt Q8TF76).
T1 sequence (whole entry): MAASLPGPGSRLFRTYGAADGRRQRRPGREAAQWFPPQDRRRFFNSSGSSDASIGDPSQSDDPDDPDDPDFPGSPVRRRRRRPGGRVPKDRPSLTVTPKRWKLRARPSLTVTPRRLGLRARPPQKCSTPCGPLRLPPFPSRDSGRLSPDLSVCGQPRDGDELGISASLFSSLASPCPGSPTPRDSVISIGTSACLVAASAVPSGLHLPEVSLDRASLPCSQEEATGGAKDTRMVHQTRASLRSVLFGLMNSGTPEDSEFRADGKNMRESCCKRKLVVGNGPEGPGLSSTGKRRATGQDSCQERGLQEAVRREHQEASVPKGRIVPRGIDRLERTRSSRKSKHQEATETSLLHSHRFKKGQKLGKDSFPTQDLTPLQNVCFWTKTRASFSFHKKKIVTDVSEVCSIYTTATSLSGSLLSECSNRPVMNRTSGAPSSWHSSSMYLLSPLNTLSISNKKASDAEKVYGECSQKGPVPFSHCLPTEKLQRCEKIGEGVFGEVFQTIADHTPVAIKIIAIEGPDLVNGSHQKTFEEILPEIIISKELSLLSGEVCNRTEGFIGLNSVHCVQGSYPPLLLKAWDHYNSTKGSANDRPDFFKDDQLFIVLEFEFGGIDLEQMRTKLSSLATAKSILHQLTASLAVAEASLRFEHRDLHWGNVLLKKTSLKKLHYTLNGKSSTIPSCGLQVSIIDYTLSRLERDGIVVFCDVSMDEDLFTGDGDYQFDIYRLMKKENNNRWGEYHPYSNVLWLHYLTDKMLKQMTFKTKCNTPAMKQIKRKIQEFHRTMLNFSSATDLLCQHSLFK
To be noted: at 1 µM.

Test [3] deals with T1, Serine/threonine-protein kinase haspin (Homo sapiens). To be noted: at 10 µM.
The target of test [4] is Tyrosine-protein kinase HCK (Homo sapiens) (UniProt P08631). To be noted: at 1 µM.
Sequence of Tyrosine-protein kinase HCK (Homo sapiens) (P08631 2-526 limits assumed): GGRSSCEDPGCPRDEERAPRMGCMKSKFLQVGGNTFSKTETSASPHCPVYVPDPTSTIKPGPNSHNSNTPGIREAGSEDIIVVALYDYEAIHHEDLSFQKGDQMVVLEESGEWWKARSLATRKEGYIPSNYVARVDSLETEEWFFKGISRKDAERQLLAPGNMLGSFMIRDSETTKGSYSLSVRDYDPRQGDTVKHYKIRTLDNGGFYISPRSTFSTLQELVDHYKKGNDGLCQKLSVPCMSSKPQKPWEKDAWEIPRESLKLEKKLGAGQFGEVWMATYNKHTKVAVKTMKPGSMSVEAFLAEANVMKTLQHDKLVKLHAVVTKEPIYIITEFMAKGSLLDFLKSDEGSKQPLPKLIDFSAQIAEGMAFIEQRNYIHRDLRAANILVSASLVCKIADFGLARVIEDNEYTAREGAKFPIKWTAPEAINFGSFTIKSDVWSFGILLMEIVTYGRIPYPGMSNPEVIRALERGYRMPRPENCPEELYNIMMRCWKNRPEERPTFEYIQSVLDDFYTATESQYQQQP
The target is the same in test [5]. To be noted: at 10 µM.
Test [6] has the same target. To be noted: at 1 µM. This is another data set of the same source.
Test [7] has the same target. To be noted: at 10 µM. The source holds these as a separate data set.
The target of test [8] is Insulin-like growth factor 1 receptor (Homo sapiens) (UniProt P08069). To be noted: at 1 µM.
Sequence of Insulin-like growth factor 1 receptor (Homo sapiens) (P08069 31-736 limits assumed): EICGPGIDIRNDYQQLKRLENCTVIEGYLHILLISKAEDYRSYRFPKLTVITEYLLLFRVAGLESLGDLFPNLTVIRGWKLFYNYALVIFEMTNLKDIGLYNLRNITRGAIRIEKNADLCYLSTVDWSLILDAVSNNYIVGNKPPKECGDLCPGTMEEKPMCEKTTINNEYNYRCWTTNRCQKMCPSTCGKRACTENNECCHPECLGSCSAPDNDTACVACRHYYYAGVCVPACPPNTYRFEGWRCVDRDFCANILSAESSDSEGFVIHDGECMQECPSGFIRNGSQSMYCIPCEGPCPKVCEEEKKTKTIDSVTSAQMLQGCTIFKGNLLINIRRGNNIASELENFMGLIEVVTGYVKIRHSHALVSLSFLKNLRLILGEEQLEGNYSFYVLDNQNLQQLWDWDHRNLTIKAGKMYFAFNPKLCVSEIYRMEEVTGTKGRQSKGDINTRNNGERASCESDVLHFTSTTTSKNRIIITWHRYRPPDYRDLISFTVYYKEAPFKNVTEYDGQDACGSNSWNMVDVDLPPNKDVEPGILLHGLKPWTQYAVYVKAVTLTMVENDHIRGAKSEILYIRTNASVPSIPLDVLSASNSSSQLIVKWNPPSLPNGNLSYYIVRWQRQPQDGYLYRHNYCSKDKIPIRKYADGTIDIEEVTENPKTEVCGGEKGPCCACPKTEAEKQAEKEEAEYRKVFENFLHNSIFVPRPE
Sequence of Insulin-like growth factor 1 receptor (Homo sapiens) (P08069 741-1367 limits assumed): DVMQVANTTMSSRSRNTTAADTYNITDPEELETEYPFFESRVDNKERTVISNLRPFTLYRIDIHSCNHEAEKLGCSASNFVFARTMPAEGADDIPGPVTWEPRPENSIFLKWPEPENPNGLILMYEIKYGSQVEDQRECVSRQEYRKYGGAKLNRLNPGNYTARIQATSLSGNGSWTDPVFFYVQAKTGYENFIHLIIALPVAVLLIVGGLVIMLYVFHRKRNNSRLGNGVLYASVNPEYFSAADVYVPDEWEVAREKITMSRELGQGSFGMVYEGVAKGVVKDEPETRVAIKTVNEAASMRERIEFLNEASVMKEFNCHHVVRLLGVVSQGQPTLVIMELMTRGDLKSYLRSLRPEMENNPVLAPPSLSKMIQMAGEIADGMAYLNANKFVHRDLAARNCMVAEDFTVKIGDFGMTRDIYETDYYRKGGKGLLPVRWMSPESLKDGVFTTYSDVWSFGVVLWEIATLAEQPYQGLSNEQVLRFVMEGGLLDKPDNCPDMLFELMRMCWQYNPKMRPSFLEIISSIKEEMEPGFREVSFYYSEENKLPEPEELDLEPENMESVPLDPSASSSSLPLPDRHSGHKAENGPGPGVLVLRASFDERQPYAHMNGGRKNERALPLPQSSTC
The target is the same in test [9]. To be noted: at 10 µM.
In test [10] the target is T2, Protein kinase C zeta type (Homo sapiens) (UniProt Q05513).
T2 sequence (whole entry): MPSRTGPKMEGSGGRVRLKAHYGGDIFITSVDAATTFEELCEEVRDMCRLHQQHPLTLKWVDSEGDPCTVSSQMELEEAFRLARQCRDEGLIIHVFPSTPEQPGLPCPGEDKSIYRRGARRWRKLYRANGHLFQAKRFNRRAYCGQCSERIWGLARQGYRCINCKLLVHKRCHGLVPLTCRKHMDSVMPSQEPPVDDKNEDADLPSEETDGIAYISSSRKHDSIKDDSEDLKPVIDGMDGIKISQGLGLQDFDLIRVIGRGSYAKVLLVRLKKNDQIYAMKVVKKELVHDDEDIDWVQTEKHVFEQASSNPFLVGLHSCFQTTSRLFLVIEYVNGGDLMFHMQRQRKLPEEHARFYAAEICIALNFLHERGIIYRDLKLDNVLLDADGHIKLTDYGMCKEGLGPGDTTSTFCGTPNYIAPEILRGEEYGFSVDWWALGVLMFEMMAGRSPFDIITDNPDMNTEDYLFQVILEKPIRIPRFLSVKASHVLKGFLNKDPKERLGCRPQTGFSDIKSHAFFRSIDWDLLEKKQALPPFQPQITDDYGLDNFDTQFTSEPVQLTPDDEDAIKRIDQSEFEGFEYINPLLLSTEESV
To be noted: at 10 µM.

Test [11] concerns the target Protein kinase C eta type (Homo sapiens) (UniProt P24723). To be noted: at 1 µM.
Test [12] has the same target. To be noted: at 10 µM.
For test [13], the target named is Protein kinase C theta type (Homo sapiens) (UniProt Q04759). To be noted: at 1 µM.
Sequence of Protein kinase C theta type (Homo sapiens) (Q04759 whole entry, looked up): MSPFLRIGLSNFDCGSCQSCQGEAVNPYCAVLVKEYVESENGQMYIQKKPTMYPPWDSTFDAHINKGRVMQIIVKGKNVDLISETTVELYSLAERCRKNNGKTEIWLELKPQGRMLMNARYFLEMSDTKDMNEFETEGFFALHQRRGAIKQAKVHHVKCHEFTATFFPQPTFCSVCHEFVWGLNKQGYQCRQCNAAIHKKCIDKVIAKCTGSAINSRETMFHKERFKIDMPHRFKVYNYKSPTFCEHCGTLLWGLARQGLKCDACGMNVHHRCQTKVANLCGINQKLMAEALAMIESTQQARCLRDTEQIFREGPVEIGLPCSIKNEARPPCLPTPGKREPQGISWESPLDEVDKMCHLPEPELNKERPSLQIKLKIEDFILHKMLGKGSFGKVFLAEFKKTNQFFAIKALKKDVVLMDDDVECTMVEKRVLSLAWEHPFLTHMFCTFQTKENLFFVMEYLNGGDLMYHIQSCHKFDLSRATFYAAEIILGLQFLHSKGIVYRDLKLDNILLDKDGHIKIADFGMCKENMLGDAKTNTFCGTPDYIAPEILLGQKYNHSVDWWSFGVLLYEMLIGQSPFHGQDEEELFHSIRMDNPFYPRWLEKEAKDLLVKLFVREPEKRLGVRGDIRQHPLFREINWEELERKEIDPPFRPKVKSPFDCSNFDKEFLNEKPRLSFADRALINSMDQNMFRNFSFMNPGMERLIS
Test [14] has the same target. To be noted: at 10 µM.
The target of test [15] is T3, Protein kinase C iota type (Homo sapiens) (UniProt P41743).
T3 sequence (whole entry): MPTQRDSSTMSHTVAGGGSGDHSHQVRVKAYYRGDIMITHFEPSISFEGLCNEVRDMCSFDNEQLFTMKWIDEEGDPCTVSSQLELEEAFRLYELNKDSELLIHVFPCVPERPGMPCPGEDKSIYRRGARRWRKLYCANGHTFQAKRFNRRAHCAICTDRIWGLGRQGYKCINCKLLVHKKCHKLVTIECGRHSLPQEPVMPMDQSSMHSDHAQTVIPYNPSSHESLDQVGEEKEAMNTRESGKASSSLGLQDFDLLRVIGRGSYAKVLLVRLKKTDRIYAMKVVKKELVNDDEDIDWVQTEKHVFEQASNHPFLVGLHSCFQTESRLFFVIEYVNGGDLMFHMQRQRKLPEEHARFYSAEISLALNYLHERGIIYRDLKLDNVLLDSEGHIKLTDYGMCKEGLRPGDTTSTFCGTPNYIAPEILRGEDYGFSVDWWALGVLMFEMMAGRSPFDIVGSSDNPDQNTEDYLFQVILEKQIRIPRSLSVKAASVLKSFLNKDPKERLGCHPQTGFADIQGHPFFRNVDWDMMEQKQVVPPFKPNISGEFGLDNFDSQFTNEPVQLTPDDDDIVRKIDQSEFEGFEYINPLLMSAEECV
To be noted: at 1 µM.

Test [16] addresses T3, Protein kinase C iota type (Homo sapiens). To be noted: at 10 µM.
For test [17], the target named is T4, Serine/threonine-protein kinase D1 (Homo sapiens) (UniProt Q15139).
T4 sequence (whole entry): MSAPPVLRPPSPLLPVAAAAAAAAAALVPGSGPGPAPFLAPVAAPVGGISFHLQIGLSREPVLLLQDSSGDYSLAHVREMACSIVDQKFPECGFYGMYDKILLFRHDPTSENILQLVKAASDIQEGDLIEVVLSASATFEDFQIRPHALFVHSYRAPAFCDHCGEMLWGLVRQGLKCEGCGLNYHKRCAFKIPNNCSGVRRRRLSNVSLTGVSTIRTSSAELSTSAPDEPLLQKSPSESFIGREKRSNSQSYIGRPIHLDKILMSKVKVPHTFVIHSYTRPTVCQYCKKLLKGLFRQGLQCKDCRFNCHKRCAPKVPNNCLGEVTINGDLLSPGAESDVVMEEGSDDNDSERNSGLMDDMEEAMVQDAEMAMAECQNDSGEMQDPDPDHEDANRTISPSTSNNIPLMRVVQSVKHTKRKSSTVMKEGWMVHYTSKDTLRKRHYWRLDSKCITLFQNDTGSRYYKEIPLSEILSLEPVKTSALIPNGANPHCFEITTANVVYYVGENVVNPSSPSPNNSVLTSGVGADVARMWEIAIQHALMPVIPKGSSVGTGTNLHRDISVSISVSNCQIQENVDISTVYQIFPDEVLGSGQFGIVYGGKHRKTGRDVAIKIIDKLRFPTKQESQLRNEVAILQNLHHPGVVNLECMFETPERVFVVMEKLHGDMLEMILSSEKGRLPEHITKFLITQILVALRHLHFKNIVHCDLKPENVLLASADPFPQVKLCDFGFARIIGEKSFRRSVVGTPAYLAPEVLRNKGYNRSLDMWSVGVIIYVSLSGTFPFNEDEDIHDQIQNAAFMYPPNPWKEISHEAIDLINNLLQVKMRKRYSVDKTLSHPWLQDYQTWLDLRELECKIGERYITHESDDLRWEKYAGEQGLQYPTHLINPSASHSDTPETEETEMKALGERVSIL
To be noted: at 1 µM.

The target of test [18] is T4, Serine/threonine-protein kinase D1 (Homo sapiens). To be noted: at 10 µM.
Test [19] concerns the target T5, Serine/threonine-protein kinase D2 (Homo sapiens) (UniProt Q9BZL6).
T5 sequence (whole entry): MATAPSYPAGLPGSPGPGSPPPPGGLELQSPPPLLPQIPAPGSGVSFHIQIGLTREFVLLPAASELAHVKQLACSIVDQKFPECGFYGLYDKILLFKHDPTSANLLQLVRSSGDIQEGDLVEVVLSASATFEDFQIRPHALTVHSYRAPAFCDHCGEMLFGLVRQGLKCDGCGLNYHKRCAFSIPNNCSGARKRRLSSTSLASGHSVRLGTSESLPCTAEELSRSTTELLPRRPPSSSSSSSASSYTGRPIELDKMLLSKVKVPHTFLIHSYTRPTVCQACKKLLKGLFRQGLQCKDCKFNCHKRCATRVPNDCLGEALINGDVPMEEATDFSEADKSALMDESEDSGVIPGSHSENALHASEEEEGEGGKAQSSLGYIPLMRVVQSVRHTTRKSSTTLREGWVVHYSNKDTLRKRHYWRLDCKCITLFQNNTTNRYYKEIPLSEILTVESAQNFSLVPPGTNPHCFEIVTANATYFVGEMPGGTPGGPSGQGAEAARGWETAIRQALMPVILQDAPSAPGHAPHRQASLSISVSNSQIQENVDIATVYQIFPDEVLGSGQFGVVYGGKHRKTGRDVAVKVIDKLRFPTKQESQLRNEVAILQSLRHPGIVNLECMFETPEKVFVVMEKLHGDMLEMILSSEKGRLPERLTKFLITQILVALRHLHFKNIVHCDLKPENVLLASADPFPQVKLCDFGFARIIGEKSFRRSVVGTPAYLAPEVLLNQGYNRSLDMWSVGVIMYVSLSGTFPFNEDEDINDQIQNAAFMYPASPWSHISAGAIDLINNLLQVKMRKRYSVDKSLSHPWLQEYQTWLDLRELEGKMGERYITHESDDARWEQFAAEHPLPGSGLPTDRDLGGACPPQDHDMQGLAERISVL
To be noted: at 1 µM.

Test [20] concerns the target T5, Serine/threonine-protein kinase D2 (Homo sapiens). To be noted: at 10 µM.

Sequence of Homeodomain-interacting protein kinase 3 (Homo sapiens) (Q9H422 whole entry, looked up): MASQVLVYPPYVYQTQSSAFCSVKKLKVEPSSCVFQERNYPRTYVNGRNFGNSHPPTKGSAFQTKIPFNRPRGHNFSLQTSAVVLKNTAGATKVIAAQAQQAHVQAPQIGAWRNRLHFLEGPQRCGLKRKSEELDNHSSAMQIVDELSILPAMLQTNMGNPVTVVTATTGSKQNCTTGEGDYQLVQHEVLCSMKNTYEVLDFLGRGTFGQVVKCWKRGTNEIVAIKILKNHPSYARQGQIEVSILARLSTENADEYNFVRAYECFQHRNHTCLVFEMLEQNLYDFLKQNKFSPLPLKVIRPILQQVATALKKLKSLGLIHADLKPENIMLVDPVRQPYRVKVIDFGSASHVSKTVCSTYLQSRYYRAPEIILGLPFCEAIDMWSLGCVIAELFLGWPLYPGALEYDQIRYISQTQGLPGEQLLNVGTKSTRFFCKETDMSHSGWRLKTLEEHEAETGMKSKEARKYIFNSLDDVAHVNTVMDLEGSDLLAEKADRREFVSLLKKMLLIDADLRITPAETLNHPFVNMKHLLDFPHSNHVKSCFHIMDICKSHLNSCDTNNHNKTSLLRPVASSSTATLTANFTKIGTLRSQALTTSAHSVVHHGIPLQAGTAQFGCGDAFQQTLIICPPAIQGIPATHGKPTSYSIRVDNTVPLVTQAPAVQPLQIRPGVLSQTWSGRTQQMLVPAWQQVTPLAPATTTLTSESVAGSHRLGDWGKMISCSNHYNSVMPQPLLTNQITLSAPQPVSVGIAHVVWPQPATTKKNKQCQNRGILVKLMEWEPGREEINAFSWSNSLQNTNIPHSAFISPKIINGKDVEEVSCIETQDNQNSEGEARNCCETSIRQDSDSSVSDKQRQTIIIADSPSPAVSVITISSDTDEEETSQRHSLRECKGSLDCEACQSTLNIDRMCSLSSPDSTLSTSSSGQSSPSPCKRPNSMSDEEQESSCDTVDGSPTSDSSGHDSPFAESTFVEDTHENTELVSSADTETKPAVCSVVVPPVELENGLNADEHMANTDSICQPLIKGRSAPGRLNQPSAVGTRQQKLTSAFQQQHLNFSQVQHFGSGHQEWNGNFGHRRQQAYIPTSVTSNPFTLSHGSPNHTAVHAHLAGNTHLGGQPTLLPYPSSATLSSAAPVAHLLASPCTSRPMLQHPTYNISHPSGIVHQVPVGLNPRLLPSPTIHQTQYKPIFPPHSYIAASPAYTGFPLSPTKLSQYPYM
Sequence of Protein kinase C eta type (Homo sapiens) (P24723 whole entry): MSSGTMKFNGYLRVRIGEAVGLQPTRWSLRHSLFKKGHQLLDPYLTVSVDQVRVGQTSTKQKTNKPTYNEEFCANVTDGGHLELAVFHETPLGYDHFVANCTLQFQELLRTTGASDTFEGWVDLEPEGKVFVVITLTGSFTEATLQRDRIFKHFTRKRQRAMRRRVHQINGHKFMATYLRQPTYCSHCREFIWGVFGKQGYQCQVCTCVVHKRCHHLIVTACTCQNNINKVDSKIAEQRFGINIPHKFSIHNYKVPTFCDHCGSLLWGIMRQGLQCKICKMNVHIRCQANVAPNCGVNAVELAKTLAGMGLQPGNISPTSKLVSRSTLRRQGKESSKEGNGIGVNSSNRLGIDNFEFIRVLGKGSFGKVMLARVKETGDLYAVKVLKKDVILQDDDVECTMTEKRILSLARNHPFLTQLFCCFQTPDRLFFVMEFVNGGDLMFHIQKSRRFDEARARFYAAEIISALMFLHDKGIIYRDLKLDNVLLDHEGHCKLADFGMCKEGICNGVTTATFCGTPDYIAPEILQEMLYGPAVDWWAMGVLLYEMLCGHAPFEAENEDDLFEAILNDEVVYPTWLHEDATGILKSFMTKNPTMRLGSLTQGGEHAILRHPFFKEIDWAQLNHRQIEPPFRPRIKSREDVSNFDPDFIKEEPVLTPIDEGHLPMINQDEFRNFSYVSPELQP

A word on the residual activity: it is the signal under treatment as a percentage of the control signal. `Oc1ccc(-c2nc(-c3ccc(F)cc3)c(-c3ccncc3)[nH]2)cc1`: the residual activity amounted to 105% in test [1]; 55% in [2]; 10% in [3]; 59% in [4]; 24% in [5]; 98% in test [6]. Besides, the residual activity in test [7] amounted to 45%; in test [8] it was 113%; in test [9] it was 141%; in test [10] it was 92%; in [11], 100%; in test [12] it was 70%. Moreover, the residual activity was 101% in test [13]; 75% in test [14]; 109% (inactive) in [15]; 105% in test [16]; 94% in test [17]; 36% in [18]. The values for the residual activity in [19] and in [20] were 102% and 81%, respectively.
As for `COc1ccc(C(=O)Nc2sc3c(c2C(N)=O)CCCC3)cc1OC`, the residual activity amounted to 97% in test [1]; 109% in test [2]; 93% in [3]; 66% in test [4]; 70% in test [5]; 95% in test [6]. In addition, the residual activity came to 94% in [7]; 115% in test [8]; 74% in test [9]; 109% in test [10]; 98% in test [11]; 77% in test [12]. The residual activity is 89% in [13]; 84% in [14]; 89% (inactive) in test [15]; 107% in [16]; 89% in [17]; 96% in test [18]. Moreover, the residual activity in test [19] came to 103%; in [20], 108%.
With `Oc1c2ccccc2c2c3c(cccc13)N=N2`, the residual activity is 19% in [1]; 10% in test [2]; -1% in test [3]; 57% in test [4]; 27% in test [5]; 80% in test [6]. In addition, the residual activity in [7] was 83%; in [8] it was 91%; in [9], 105%; in test [10], 106%; in [11], 86%; in test [12], 82%. Further, the residual activity was 90% in [13]; 76% in [14]; 117% (inactive) in test [15]; 107% in [16]; 32% in test [17]; -1% in test [18]. The residual activity was 92% in [19] and 36% in [20].
